Measurements: the supplement of paper PMC10941209

tested on: HFF; test: cell viability relative to DMSO control; higher = less cytotoxic; details: 1 µM; 72 h
Method: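 Single-dose cytotoxicity screen of the MMV Pandemic Response Box at 1 uM on human foreskin fibroblasts (HFF), 72 h at 37 C. Viability measured by MTT (OD 550 nm) and normalised to the DMSO control (% survival).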

Structure (SMILES)	cell viability [%]
Nc1cc(-c2nc3ccccc3[nH]2)n[nH]c1=O	67.1
NC1C2CC3CC(C2)CC1C3 (configuration not stated)	66.1
NC(=O)C(c1ccccc1)(c1ccccc1)[C@H]1CCCN(CCc2ccc3c(c2)CCO3)C1	64
CCNC(=O)Nc1cc(-c2ccccc2)c(-c2cncc(C(=O)O)c2)cn1	63.8
CC(C)N(c1cc(-c2ccccc2)sc1C(=O)O)C(=O)[C@H]1CC[C@H](C)CC1	67.5
COC(=O)Nc1nc2cc([S+]([O-])c3ccccc3)ccc2[nH]1 (configuration not stated)	64.6
Cc1cc(CCCOc2c(C)cc(-c3noc(C(F)(F)F)n3)cc2C)on1	65.5
O=C(O)c1cc(-c2ccccc2)nc2ccccc12	70.7
Fc1ccc2c(/C=C/c3cccnc3)c[nH]c2c1	63.2
CC#C[C@]1(O)CC[C@H]2[C@@H]3CCC4=CC(=O)CCC4=C3[C@@H](c3ccc(N(C)C)cc3)C[C@@]21C	52
CC(C)c1cc2c(cc1S(=O)(=O)O)[C@@]1(C)CCC[C@@](C)(C(=O)O)[C@@H]1CC2	64.8
O=C(Nc1nnc(-c2ccccc2)o1)c1ccc(F)cc1	65.2
Cc1onc(-c2ccccc2Cl)c1C(=O)N[C@@H]1C(=O)N2[C@@H]1SC(C)(C)[C@@H]2C(=O)O	69
CCCC1(C2CC2)c2cc(Cl)ccc2NC(=O)N1C (configuration not stated)	62.3
O=C(O)C[C@H]1CC[C@H](c2ccc(-c3ccc(Nc4ccc(C(F)(F)F)nc4)cn3)cc2)CC1	67.6
COc1cc2c(O)c3c(c(-c4ccc5c(c4)OCO5)c2cc1OC)C(=O)OC3	66.8
COC1CC2CCC(C)C(O)(O2)C(=O)C(=O)N2CCCCC2C(=O)OC(C(C)CC2CCC(OCCO)C(OC)C2)CC(=O)C(C)/C=C(\C)C(O)C(OC)C(=O)C(C)CC(C)/C=C/C=C/C=C/1C (configuration not stated)	60.8
CCc1nc(N)nc(N)c1C#CC(C)c1cc(OC)cc(-c2ccncc2)c1 (configuration not stated)	79.3
CC(C)=CCC/C(C)=C/CNCCNC1C2CC3CC(C2)CC1C3 (configuration not stated)	80.2

Structure (SMILES)	cell viability [%]
CC[C@@]1(O)C(=O)OCc2c1cc1n(c2=O)Cc2cc3c(CN(C)C)c(O)ccc3nc2-1	50.1
C[C@@H]1O[C@@H]1P(=O)(O)O	65
CNc1nc(=O)[nH]cc1F	68.4
CC[C@@H](CO)NCCN[C@@H](CC)CO	76.1
CC1=C(/C=C/C(C)=C/C=C/C(C)=C/C(=O)Nc2ccc(O)cc2)C(C)(C)CCC1	70.8
Cc1cc(C)n2nc(C(=O)NS(=O)(=O)c3c(C)cccc3OC(F)(F)F)nc2n1	72.2
O=c1ccc2ncc(=O)n3c2n1CC3CN1CCC(NCc2cc3c(cn2)OCCC3)CC1 (configuration not stated)	60
C=C(C)[C@@H]1CC[C@]2(C(=O)O)CC[C@]3(C)[C@H](CC[C@@H]4[C@@]5(C)CC[C@H](O)C(C)(C)[C@@H]5CC[C@]43C)[C@@H]12	69.3
CCC(C)(C)c1ccc(CC(C)CN2C[C@@H](C)O[C@@H](C)C2)cc1 (some centres not stated)	65
CCc1nc(N)nc(N)c1C#CCc1ccccc1	69.3
O=S(=O)(NCB(O)O)c1cc2c(Cl)ccc(Cl)c2s1	68
O=[N+]([O-])c1cn(Cc2nc(O)nc(O)c2Br)cn1	70.3
CCOC(=O)N[C@@H]1CC[C@@H]2[C@@H](C1)C[C@H]1C(=O)O[C@H](C)[C@H]1[C@H]2/C=C/c1ccc(-c2cccc(F)c2)cn1	55.3
O=C(NCc1ccc2c3c(cccc13)C(=O)N2)c1cccs1	62.2
Clc1ccc(Cn2c(CN3CCCC3)nc3ccccc32)cc1	67.7
CCNC(=O)Nc1cn2c(-c3ncc(CC)cn3)cc(-c3cccnc3)cc2n1	71.6
O=C(/C(=C/c1ccc(Cl)cc1Cl)n1ccnc1)c1ccc(Cl)cc1	74.8
NC(=O)c1nccn([C@@H]2O[C@H](CO)[C@@H](O)[C@H]2O)c1=O	72.5
